Assay results taken from PubChem BioAssay (NCATS).
Inconclusive results are not listed. A call without a number means that no potency is given here. Calls of active or inactive are those of the source. The call rests on the fitted dose curve; in most records, active means well fitted curve in the direction sought with a large enough effect; inconclusive means small, poorly fitted or top-dose-only effect, or another doubt; inactive means no such curve, though single readings can be large; an effect the other way counts as inactive or inconclusive.

Tests used:
[1] = Quantitative highthroughput screen to assess conditional lethalithy of NOMO1 cells grown in RPMI1640 with untreated serum (RPMI+s) (AID 1963876); further: nearly all actives have a fitted effect of over 35% in size
Procedure, shortened: (§1)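 Each medium arm—HPLM with 10% dialyzed FBS, or RPMI1640 with 5 mM glucose and 10% untreated or dialyzed FBS—was screened against an 11-point, 3-fold compound titration for 48 h at 37 °C, with CellTiter-Glo luminescence as endpoint.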

[2] = Quantitative highthroughput screen to assess conditional lethalithy of NOMO1 cells grown in RPMI1640 with dialyzed fetal bovine serum (RPMI+ds) (AID 1963877); further: nearly all actives have a fitted effect of over 30% in size; on viability: series mostly up to about 46 µM
Procedure, shortened: as §1

[3] = Quantitative highthroughput screen to assess conditional lethalithy of NOMO1 cells grown in Human Plasma-Like Medium with dialyzed fetal bovine serum (HPLM+ds) (AID 1963878); further: nearly all actives have a fitted effect of over 35% in size
Procedure, shortened: as §1

[4] = Quantitative highthroughput screen to assess conditional lethalithy of P12 Ichikawa cells grown in Human Plasma-Like Medium with dialyzed fetal bovine serum (HPLM+ds) (AID 1963879); conditions: Potency: viability; further: nearly all actives have a fitted effect of over 35% in size; on viability: series mostly up to about 46 µM
Procedure, shortened: as §1

[5] = Quantitative highthroughput screen to assess conditional lethalithy of P12 Ichikawa cells grown in RPMI1640 with dialyzed fetal bovine serum (RPMI+ds) (AID 1963880); conditions: Potency: P12-Ichikawa viability; further: nearly all actives have a fitted effect of over 35% in size
Procedure, shortened: as §1

[6] = Quantitative highthroughput screen to assess conditional lethalithy of P12 Ichikawa cells grown in RPMI1640 with untreated serum (RPMI+s) (AID 1963881); conditions: Potency: viability; further: nearly all actives have a fitted effect of over 35% in size; on viability: series mostly up to about 46 µM
Procedure, shortened: as §1

[7] = Quantitative highthroughput screen to assess conditional lethalithy of SEM cells grown in Human Plasma-Like Medium with dialyzed fetal bovine serum (HPLM+ds) (AID 1963882); further: nearly all actives have a fitted effect of over 35% in size; on viability: series mostly up to about 46 µM
Procedure, shortened: as §1

[8] = Quantitative highthroughput screen to assess conditional lethalithy of SEM cells grown in RPMI1640 with unreated serum (RPMI+s) (AID 1963883); further: nearly all actives have a fitted effect of over 35% in size
Procedure, shortened: as §1

[9] = Quantitative highthroughput screen to assess conditional lethalithy of SEM cells grown in RPMI1640 with dialyzed fetal bovine serum (RPMI+ds) (AID 1963884); further: nearly all actives have a fitted effect of over 35% in size; on viability: series mostly up to about 46 µM
Procedure, shortened: as §1
Potency means the concentration at half of the fitted maximal effect.

Structure (SMILES) | Potency [1] | Potency [2] | Potency [3] | Potency [4] | Potency [5] | Potency [6] | Potency [7] | Potency [8] | Potency [9]
Cc1nc(NC(=O)N2CCC[C@@H]2C(N)=O)sc1-c1csc(C(C)(C)C)n1 | 2350 nM (active) | 1660 nM (active) | 1480 nM (active) | 1660 nM (active) | 2350 nM (active) | 1660 nM (active) | 1050 nM (active) | 743 nM (active) | 1050 nM (active)
CN(C)CCC=C1c2ccccc2COc2ccc(CC(=O)O)cc21 | inactive | inactive | inactive | inactive | inactive | inactive | inactive | inactive | inactive
O=C(O)C(=O)Nc1cccc(C2=NN=N[N]2)c1 | inactive | inactive | inactive | inactive | inactive | inactive | inactive | inactive | inactive
C[C@@H](Cc1cc2c(c(C(N)=O)c1)N(CCCO)CC2)NCCOc1ccccc1OCC(F)(F)F | inactive | inactive | inactive | inactive | inactive | inactive | inactive | inactive | inactive
CC1(C)CCC[C@@]2(C)[C@@H]1CC[C@@]1(C)OC(=O)C[C@H]21 | inactive | inactive | inactive | inactive | inactive | inactive | inactive | inactive | inactive
CCC(CC)[C@H](NC(C)=O)[C@@H]1[C@H](O)[C@@H](C(=O)O)C[C@@H]1N=C(N)N | inactive | inactive | inactive | inactive | inactive | inactive | inactive | inactive | inactive
CN1CC(=O)N2C(Cc3c([nH]c4ccccc34)[C@H]2c2ccc3c(c2)OCO3)C1=O (stereo partly drawn) | inactive | inactive | inactive | inactive | inactive | inactive | inactive | inactive | inactive
